Data reported in PubChem BioAssay AID651871 (Sanford-Burnham Center for Chemical Genomics, 2012).
Where “and” joins values, the source holds several entries; their conditions need not be identical. Equal entries are not always repeated.

The compounds below were run on H9c2 (assay: cardiomyocyte survival under oxidative or metabolic stress – cell-based, panel, H9c2 and HL-1, ATP luminescence, set 2, SAR follow-up (AID 651871;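 note: cells exposed to stressor for 2 h before ATP readout; reference of the scale not given here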)). Details: H9c2/HL-1 cardiomyocytes, 2-deoxyglucose stress, with 2-deoxyglucose; run 3, at 79 µM (top of the series).

SMILES	activity (protection/inhibition)
COc1ccc2c(c1OC)C(=O)N1c3ccccc3C(=O)N(Cc3cccc(Cl)c3Cl)C21 (stereo not drawn)	71.2% and 81.8% and -10.3%
CCOC(=O)c1cccc(NC(=O)CNC(=O)c2cc(-c3cc(OC)c(OC)c(OC)c3)nc3ccccc23)c1	92.4%
COc1ccc2nc(-c3cc(OC)c(OC)c(OC)c3)cc(C(=O)NCC(=O)Nc3ccc(C(C)=O)cc3)c2c1	75.4%
